In PubChem BioAssay (NCATS):
Inconclusive results are not listed. The source made the active and inactive calls. The call rests on the fitted dose curve; in most records, active means well fitted curve in the direction sought with a large enough effect; inconclusive means small, poorly fitted or top-dose-only effect, or another doubt; inactive means no such curve, though single readings can be large; an effect the other way counts as inactive or inconclusive.

These molecules were tested against Metallo-beta-lactamase type 2 (Klebsiella pneumoniae) (UniProt C7C422) (assay: qHTS to identify inhibitors of the New Delhi Metallo-beta-lactamase (NDM): assay validation screen against the NCATS LOPAC Collection (AID 1794843;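 further: nitrocefin turnover by NDM-1 measured as 485 nm absorbance at plateau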)). Conditions: NDM-1 enzyme, nitrocefin hydrolysis, absorbance 485 nm; series mostly up to 38.4 µM; activity change, negative = inhibition: at the top concentration.
Metallo-beta-lactamase type 2 (Klebsiella pneumoniae), sequence (C7C422 whole entry, looked up): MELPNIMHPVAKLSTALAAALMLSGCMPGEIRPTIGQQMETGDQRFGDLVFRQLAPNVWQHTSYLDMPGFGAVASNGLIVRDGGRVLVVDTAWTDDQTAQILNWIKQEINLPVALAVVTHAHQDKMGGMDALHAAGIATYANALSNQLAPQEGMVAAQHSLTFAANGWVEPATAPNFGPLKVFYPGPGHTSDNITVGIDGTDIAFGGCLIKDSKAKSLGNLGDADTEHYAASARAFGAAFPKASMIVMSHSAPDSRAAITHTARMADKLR
Method in brief: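 NDM-1 at 2 nM final in 50 mM HEPES pH 7.0, 1 uM ZnSO4, 0.01% Tween20, preincubated with LOPAC compounds pinned in DMSO; 50 uM nitrocefin (stock) added. Hydrolysis read as absorbance at 485 nm in the plateau phase.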
On the % scale 0 is the no-effect control and ±100 the full control effect.

| Compound | activity change, negative = inhibition | outcome |
| --- | --- | --- |
| CN1C(=O)CCS(=O)(=O)C1c1ccc(Cl)cc1 (stereo not given) | -3.05% (inactive) |  |
| O=c1[nH]oc2c1CCNC2 | -9.22% (inactive) |  |
| CCCCCN(C)CCC(O)(P(=O)(O)O)P(=O)(O)O | 0.911% (inactive) |  |
| CC(C)N(CCC(C(N)=O)(c1ccccc1)c1ccccn1)C(C)C (stereo not given) |  | inactive |
| CC(C)c1cccc(C(C)C)c1O | 1.17% (inactive) |  |
| Cc1ncsc1CCCl | -25% (inactive) |  |
| CCC1(c2ccc(N)cc2)CCC(=O)NC1=O (stereo not given) | -1.58% (inactive) |  |
| O=P1(N(CCCl)CCCl)NCCCO1 (stereo not given) | -8.3% (inactive) |  |
| NCCc1ccc(O)cc1 | 3.51% (inactive) |  |
| COc1ccc2c(c1OC)C(=O)O[C@H]2[C@@H]1c2cc3c(cc2CCN1C)OCO3 | 0.099% (inactive) |  |
| CC(C)(C)NCC(O)c1ccccc1Cl (stereo not given) | -1.27% (inactive) |  |
| CC(NC(C)(C)C)C(=O)c1cccc(Cl)c1 (stereo not given) | 0.872% (inactive) |  |
| O=C(CCCN1CCC2(CC1)C(=O)NCN2c1ccccc1)c1ccc(F)cc1 | 0.762% (inactive) |  |

Each molecule was assayed against Glutathione peroxidase 1 (Homo sapiens) (UniProt P07203) (assay: Primary qHTS Assay for Inhibitors of Recombinant Selenoprotein Glutathione Peroxidase 1 (GPX1) (AID 1845191; further: nearly all actives have a fitted effect of over 65% in size; further: potency means the concentration at half of the fitted maximal effect)). Conditions: recombinant GPX1, GR-coupled NADPH fluorescence, 15 min; series mostly up to 48.8 µM; activity, negative = inhibition: at the top concentration.
Glutathione peroxidase 1 (Homo sapiens), sequence (P07203 whole entry, looked up): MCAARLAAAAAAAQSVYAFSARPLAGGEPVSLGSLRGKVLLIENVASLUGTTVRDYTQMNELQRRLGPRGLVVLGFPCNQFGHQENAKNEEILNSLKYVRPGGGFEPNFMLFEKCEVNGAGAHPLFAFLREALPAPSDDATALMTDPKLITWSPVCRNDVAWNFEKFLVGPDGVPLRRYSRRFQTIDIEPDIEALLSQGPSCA
Method in brief: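 GR-coupled readout: NADPH consumption tracked by fluorescence, ex 340/em 450 nm, at t=0 and after 15 min at RT. Final mix 10 nM GPX1, 1 mM GSH, 0.5 mM CHP, 0.5 mM NADPH, 100 nM GR, 0.01% BSA, following 30 min enzyme–compound preincubation.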

| Compound | Potency | activity, negative = inhibition | outcome |
| --- | --- | --- | --- |
| CN1C(=O)CCS(=O)(=O)C1c1ccc(Cl)cc1 (stereo not given) | inactive |  |  |
| O=[N+]([O-])O[C@H]1CO[C@H]2[C@@H]1OC[C@H]2O[N+](=O)[O-] |  | -3.68% (inactive) |  |
| COP(=S)(OC)Oc1ccc(SC)c(C)c1 |  | -11.4% (inactive) |  |
| NC(=O)c1cc([N+](=O)[O-])cc([N+](=O)[O-])c1 |  | -13.8% (inactive) |  |
| C[C@]12Cc3cn[nH]c3C[C@@H]1CC[C@@H]1[C@@H]2CC[C@@]2(C)[C@H]1CC[C@]2(C)O |  | -0.492% (inactive) |  |
| O=c1[nH]oc2c1CCNC2 |  | -17.4% (inactive) |  |
| COP(=S)(OC)Oc1cc(Cl)c(Cl)cc1Cl |  |  | inactive |
| CN1C(=O)NC(=O)C(C)(C2=CCCCC2)C1=O (stereo not given) |  | -12.3% (inactive) |  |
| COc1cccc2c1C(=O)c1c(O)c3c(c(O)c1C2=O)C[C@@](O)(C(=O)CO)CC3OC1CC(N2CCOC(OC)C2)C(O)C(C)O1 (stereo not given in full) |  |  | inactive |
| O=C1OC(c2ccc(O)c(S(=O)(=O)O)c2)(c2ccc(O)c(S(=O)(=O)O)c2)c2c(Br)c(Br)c(Br)c(Br)c21 |  |  | inactive |
| CC(C)[C@H]1C(=O)N2CCC[C@H]2[C@]2(O)O[C@](NC(=O)[C@@H]3C[C@@H]4c5cccc6[nH]cc(c56)C[C@H]4N(C)C3)(C(C)C)C(=O)N12 |  | -15.5% (inactive) |  |
| C[C@]12CC[C@H]3[C@@H](CCC4=CC(=O)CC[C@@H]43)[C@@H]1CC[C@@H]2OC(=O)CCC1CCCCC1 |  | -24.1% (inactive) |  |
| CCCCCN(C)CCC(O)(P(=O)(O)O)P(=O)(O)O | inactive |  |  |
| CC(C)N(CCC(C(N)=O)(c1ccccc1)c1ccccn1)C(C)C (stereo not given) | inactive |  |  |
| CC(C)c1cccc(C(C)C)c1O | inactive |  |  |
| COc1c2c(cc3c1OCO3)CCN(C)C2 |  | -20.8% (inactive) |  |

| Compound | Potency | activity, negative = inhibition | outcome |
| --- | --- | --- | --- |
| Cc1ncsc1CCCl | inactive |  |  |
| CN1C[C@H](C(=O)N[C@]2(C)O[C@@]3(O)[C@@H]4CCCN4C(=O)[C@H](Cc4ccccc4)N3C2=O)C=C2c3cccc4[nH]cc(c34)C[C@H]21 |  | 4.51% (inactive) |  |
| CCC1(c2ccc(N)cc2)CCC(=O)NC1=O (stereo not given) | inactive |  |  |
| COc1cccc(C(=O)CCN[C@@H](C)[C@H](O)c2ccccc2)c1 |  | -7.81% (inactive) |  |
| O=c1c(C2CC(c3ccc(-c4ccc(Br)cc4)cc3)Cc3ccccc32)c(O)sc2ccccc12 (stereo not given) | 22.7 µM (active) |  |  |
| O=P1(N(CCCl)CCCl)NCCCO1 (stereo not given) | inactive |  |  |
| CCOP(=S)(OCC)Oc1ccc2c(C)c(Cl)c(=O)oc2c1 |  | -33.9% (inactive) |  |
| NCCc1ccc(O)cc1 |  | -26.4% (inactive) |  |
| COc1ccc2c(c1OC)C(=O)O[C@H]2[C@@H]1c2cc3c(cc2CCN1C)OCO3 | inactive |  |  |
| CC(C)(C)NCC(O)c1ccccc1Cl (stereo not given) | inactive |  |  |
| Nc1ccccc1 |  | 1.06% (inactive) |  |
| CC(NC(C)(C)C)C(=O)c1cccc(Cl)c1 (stereo not given) | inactive |  |  |
| C[C@]12CC[C@@H]3c4ccc(OC(=O)N(CCCl)CCCl)cc4CC[C@H]3[C@@H]1CC[C@@H]2O |  | -3.96% (inactive) |  |
| C[C@@H]1CC2=CC(=O)CC[C@@H]2[C@H]2CC[C@@]3(C)[C@@H](CC[C@]3(C)O)[C@@H]21 |  |  | inactive |
| CC(C)NC(C)C |  | -19.5% (inactive) |  |
| O=C(CCCN1CCC2(CC1)C(=O)NCN2c1ccccc1)c1ccc(F)cc1 | inactive |  |  |
